Assay results from PubChem BioAssay (EPA / NIEHS).
Several values for one entry are separate records, joined by “and”; a condition that tells them apart may be missing. Identical values can stand only once. Records with an inconclusive call do not appear. Some compounds were tested as several samples or in several runs, with calls that do not always agree. Activity calls are given as the source filed them. How the source made its calls, unless noted: active means hit-call score of the fitted dose curve at least 0.9, where 1 is the maximum; inactive means score below 0.9.

Tests used:
CD69, CD69 (gene 969) = experiment: BSK_LPS_CD69: BioMAP Diversity Plus: LPS Assay for CD69 Biomarker Activity (AID 2284303); conditions: primary human HUVEC with PBMC
Method in brief: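 Human umbilical vein endothelial cells co-cultured with PBMC under LPS stimulation, chemical exposure 24 h; cell-surface CD69 measured by ELISA and fitted in the positive direction versus DMSO.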

IYD (gene 389434) = experiment: CCTE_GLTED_hIYD: CCTE's human Iodotyrosine Deiodinase (xIYD) Inhibition Assay, Great Lakes Toxicology and Ecology Division (GLTED) Lab (AID 2284317; active means hit-call score of the fitted dose curve at least 0.9, where 1 is the maximum;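 further: cell-free human IYD enzyme made in baculovirus insect cells; iodide freed from monoiodotyrosine measured by cerium arsenite color change at 420 nm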)
Method in brief: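 First, recombinant human IYD (baculovirus-insect cells), MIT and chemical incubated 3 h. Next, iodide isolated on Dowex. Finally, Sandell-Kolthoff rate read at 420 nm, with platewise normalization to MNT and solvent controls.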

[1] = CCTE_Deisenroth_5AR_NBTE_donor: CCTE's 5alpha-reductase NanoBRET Target Engagement Assay […], Deisenroth Lab (AID 2284319); conditions: actives raise or lower the signal
Method in brief: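 HEK293T cells transiently expressing SRD5A2-NanoLuc, exposed 5 h to chemicals (8 points, 10 nM - 29.9 uM), with testosterone tracer for the final 2 h. Donor luminescence at 460 nm read after Nano-Glo substrate plus extracellular NanoLuc inhibitor; bidirectional fit versus DMSO.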

[2] = CCTE_Deisenroth_5AR_NBTE_acceptor: CCTE's 5alpha-reductase NanoBRET Target Engagement Assay - Autofluorescence Screen, Deisenroth Lab (AID 2284321); conditions: actives raise or lower the signal;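 further: compound fluorescence in the acceptor channel under 460 nm excitation flags autofluorescence artifacts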
Method in brief: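 HEK293T cell-based NanoBRET assay read 5 h after dosing; this acceptor channel serves as an autofluorescence artifact screen. Chemicals at nominal 100 uM were scanned in three independent runs (n=3), excitation 460 nm. Fitting was bidirectional versus DMSO baseline.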

SRD5A2 (gene 6716) = experiment: CCTE_Deisenroth_5AR_NBTE_ratio: CCTE's 5alpha-reductase NanoBRET Target Engagement Assay - Ratio, Deisenroth Lab (AID 2284322); conditions: actives raise or lower the signal
Method in brief: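 Reverse-transfect HEK293T with pNLF1-C-SRD5A2, express 20 h. Pre-incubate cells with chemical 3 h (8-point series, 10 nM - 29.9 uM, duplicate). Add testosterone tracer, 2 h more. Add substrate/inhibitor, read donor and acceptor emission.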

[3] = BSK_IMphg_SRB.Mphg: Macrophage Viability Assessment in the BioMAP Diversity Plus: IMphg Assay (AID 2284295); conditions: primary human endothelial cells with macrophages
Method in brief: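 Venular endothelial cells co-cultured with macrophages, read 24 h after dosing. Total protein measured by 0.1% SRB staining after 10% TCA fixation, absorbance at 560 nm. Fitted in positive direction against DMSO baseline.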

TTR (gene 7276) = experiment: CCTE_GLTED_hTTR_0.5uM: CCTE's human Transthyretin (hTTR) Inhibition Assay, with 0.5uM TTR, Great Lakes Toxicology and Ecology Division (GLTED) Lab (AID 2284320)
Method in brief: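 Cell-free displacement assay in which human TTR at 0.5 uM was incubated with test chemical for 2 h. Displacement of the ANSA probe was read by fluorescence at 380 nm excitation/475 nm emission. Loss of signal was fitted in the positive direction versus DMSO.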

[4] = IUF_NPC2c_oligodendrocyte_migration_120hr: Leibniz Research Institute for Environmental Medicine (IUF) 120-hour Neural Progenitor Cell Migration Assay for Oligodendrocyte Migration (NPC2c) (AID 2284297);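 further: O4-positive oligodendrocyte migration distance divided by radial glia migration distance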
Method in brief: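 Human fetal cortex-derived neural progenitor spheres (0.3 mm) were plated on poly-D-lysine/laminin in N2 differentiation medium and exposed to 7 concentrations for 120 h, with half-medium renewal at day 3. Oligodendrocyte migration distance was normalized to radial glia migration, relative to DMSO.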

[5] = IUF_NPC2a_radial_glia_migration_120hr: Leibniz Research Institute for Environmental Medicine (IUF) 120-hour Neural Progenitor Cell Migration Assay for Radial Glia Migration (NPC2a) (AID 2284298)
Method in brief: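 Single 0.3 mm primary human fetal-cortex (GW 16-19) NPC spheres were plated on poly-D-lysine/laminin in N2 differentiation medium and exposed from day 0 for 120 h, half-medium refreshed day 3. Migration distance came from Hoechst nuclei-density imaging, relative to DMSO.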

[6] = IUF_NPC2a_radial_glia_migration_72hr: Leibniz Research Institute for Environmental Medicine (IUF) 72-hour Neural Progenitor Cell Migration Assay for Radial Glia Migration (NPC2a) (AID 2284299)
Method in brief: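 Migration out of plated human neural progenitor spheres is scored at 72 h as the distance in um from the sphere core edge to the edge of the migration area. Values are the mean of four manual measurements per well, normalised to DMSO.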

[7] = IUF_NPC2b_neuronal_migration_120hr: Leibniz Research Institute for Environmental Medicine (IUF) 120-hour Neural Progenitor Cell Migration Assay for Neuron Migration (NPC2b) (AID 2284300)
Method in brief: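 Primary human fetal cortex neural progenitor spheres (0.3 mm) plated on poly-D-lysine/laminin in N2 differentiation medium, exposed 120 h with half-medium refresh at day 3. TUBB3-stained neuron distance from sphere core, normalized to radial glia migration, versus DMSO.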

[8] = IUF_NPC3_neuronal_differentiation_120hr: Leibniz Research Institute for Environmental Medicine (IUF) 120-hour Neuronal Differentiation Assay (NPC3) (AID 2284301)
Method in brief: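 Single 0.3 mm neurospheres from human fetal cortex were plated in differentiation medium containing test compound. Medium was half-replaced on day 3. After 120 h cells were fixed, immunostained and imaged, and neuronal fraction was scored against DMSO control.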

[9] = IUF_NPC4_neurite_length_120hr: Leibniz Research Institute for Environmental Medicine (IUF) 120-hour Neuronal Morphology Assay for Neurite Length (NPC4) (AID 2284302)
Method in brief: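 Read-out is mean neurite length in µm of TUBB3-positive neurons, skeletonized from high-content fluorescence images after 120 h. Single 0.3 mm primary human neural progenitor spheres differentiated on poly-D-lysine/laminin under continuous compound exposure; DMSO was baseline.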

[10] = IUF_NPC4_neurite_area_120hr: Leibniz Research Institute for Environmental Medicine (IUF) 120-hour Neuronal Morphology Assay for Neurite Area (NPC4) (AID 2284305; active means hit-call score of the fitted dose curve at least 0.9, where 1 is the maximum)
Method in brief: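 Neurite area is read out as the mean pixel area, excluding nuclei, of skeletonized TUBB3-positive neurons imaged after 120 h. Primary human neural progenitor spheres differentiated on poly-D-lysine/laminin with compound present from day 0. Activity was referenced to DMSO controls.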

[11] = IUF_NPC2-5_cytotoxicity_72hr: Cytotoxicity Assessment at 72 hours in the Leibniz Research Institute for Environmental Medicine (IUF) Neural Progenitor Cell Migration and Differentiation Assay for Cytotoxicity (NPC2-5) (AID 2284306; active means hit-call score of the fitted dose curve at least 0.9, where 1 is the maximum;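 further: LDH release into supernatant measured by resorufin fluorescence marking membrane damage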)
Method in brief: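 Membrane integrity loss was scored from fluorescence (RFU) of resorufin generated by LDH in culture supernatant, 72 h after dosing. Differentiating human progenitor spheres received seven serial compound concentrations alongside a solvent control.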

[12] = IUF_NPC2-5_cytotoxicity_120hr: Cytotoxicity Assessment at 120 hours in the Leibniz Research Institute for Environmental Medicine (IUF) Neural Progenitor Cell Migration and Differentiation Assay (NPC2-5) (AID 2284307; active means hit-call score of the fitted dose curve at least 0.9, where 1 is the maximum)
Method in brief: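 Human fetal neural progenitor spheres (0.3 mm, GW 16-19 cortex) were plated on poly-D-lysine/laminin in N2 differentiation medium and exposed for 120 h, with half-medium refresh at day 3. LDH release into supernatant was read by resorufin fluorescence.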

[13] = IUF_NPC2-5_cell_number_120hr: Cell Number Assessment at 120 hours in the Leibniz Research Institute for Environmental Medicine (IUF) Neural Progenitor Cell Migration and Differentiation Assay (NPC2-5) (AID 2284308);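 further: count of Hoechst-stained nuclei in migration zone around plated human neural progenitor spheres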
Method in brief: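 Primary human fetal neural progenitor spheres (GW 16-19, 0.3 mm) plated on poly-D-lysine/laminin in N2 differentiation medium, exposed from day 0 for 120 h with half-medium refresh at day 3; Hoechst-positive nuclei counted in migration area versus DMSO control.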

[14] = IUF_NPC2-5_viability_120hr: Viability Assessment at 120 hours in the Leibniz Research Institute for Environmental Medicine (IUF) Neural Progenitor Cell Migration and Differentiation Assay (NPC2-5) (AID 2284312)
Method in brief: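 Alamar blue resorufin fluorescence read after 5 days of differentiation, with compound present from day 0 and replenished at day 3. Primary hNPC spheres on laminin-coated plates, 37C; seven concentrations plus solvent control, fitted against DMSO.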

[15] = CCTE_Mundy_HCI_iCellGluta_NOG_NeuriteLength: CCTE's Neurite Outgrowth Assay in iCellGluta cells for Neurite Length, Mundy Lab (AID 2284318; active means hit-call score of the fitted dose curve at least 0.9, where 1 is the maximum)
Method in brief: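 Automated high-content imaging of betaIII-tubulin (Alexa Fluor-488) and Hoechst-stained cells gave neurite length, normalized to the DMSO baseline.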

Compound: CCCCN(CCO)CCO
- outcome (CD69, CD69 (gene 969)): inactive

Compound: CCCCCCCCCCCCOCCOS(=O)(=O)O
- AC50 (IYD (gene 389434)): 76.7 µM (active)
- AC50 [1]: 79 µM (active)
- AC50 [2]: 78.4 µM (active)
- AC50 (SRD5A2 (gene 6716)): 79.1 µM (active)

Compound: C=C(F)C(=O)OC(C(F)(F)F)C(F)(F)F
- outcome [3]: inactive
- outcome (CD69, CD69 (gene 969)): inactive

Compound: C=C(C)C(=O)OCCC(F)(F)C(F)(F)C(F)(F)C(F)(F)C(F)(F)C(F)(F)C(F)(F)C(F)(F)F
- outcome [3]: inactive
- outcome (CD69, CD69 (gene 969)): inactive

Compound: CCCCCCCCCCCCN1CCOCC1
- AC50 (IYD (gene 389434)): 51 µM (active)
- outcome [1]: inactive
- outcome [2]: inactive
- outcome (SRD5A2 (gene 6716)): inactive

Compound: CCCO[Si](OCCC)(OCCC)OCCC
- outcome (CD69, CD69 (gene 969)): inactive
- outcome [1]: inactive
- outcome [2]: inactive
- outcome (SRD5A2 (gene 6716)): inactive

Compound: OCC(F)(OC(F)(F)C(F)(OC(F)(F)C(F)(F)C(F)(F)F)C(F)(F)F)C(F)(F)F (centres undefined)
- AC50 [3]: 4.31 µM (active)
- outcome [3]: inactive
- AC50 (CD69, CD69 (gene 969)): 4.81 µM (active)
- outcome (CD69, CD69 (gene 969)): inactive

Compound: O=S(=O)(O)C(F)(F)C(F)(F)OC(F)(F)C(F)(F)F
- outcome [3]: inactive
- outcome (CD69, CD69 (gene 969)): inactive
- AC50 (TTR (gene 7276)): 2.14 µM (active)

Compound: CCCCCCCCOC(=O)c1ccc(O)cc1
- AC50 (IYD (gene 389434)): 39.6 µM (active)

Compound: O=C(O)C(F)(F)OC(F)(F)C(F)(F)OC(F)(F)C(F)(F)C(F)(F)C(F)(F)F
- outcome [3]: inactive
- AC50 (CD69, CD69 (gene 969)): 36 µM (active) and 32.4 µM (active)
- AC50 (TTR (gene 7276)): 0.712 µM (active)

Compound: CC(=O)c1ccc(C)cc1
- outcome (CD69, CD69 (gene 969)): inactive

Compound: CC(=O)C1=C(C)[C@@H]2C[C@@]3(C1)[C@H](C)CC[C@H]3C2(C)C
- outcome [1]: inactive
- outcome [2]: inactive
- outcome (SRD5A2 (gene 6716)): inactive

Compound: c1ccc2scnc2c1
- outcome [4]: inactive
- outcome [5]: inactive
- outcome [6]: inactive
- outcome [7]: inactive
- outcome [8]: inactive
- outcome [9]: inactive
- outcome [10]: inactive
- outcome [11]: inactive
- outcome [12]: inactive
- outcome [13]: inactive
- outcome [14]: inactive
- outcome [15]: inactive
